# Measured values as given in PubChem BioAssay.
# Activity calls are given as the source filed them. Unless noted, the rule behind the calls is not given here.
# What was measured:
# [1] = anti-His antibody binders, primary screen, artefact control for SMM control protein annotation, biochemical, small-molecule microarray, 635 nm fluorescence (AID 1128); conditions: anti-His Alexa647 antibody binding, higher = more signal;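 note: score merges feature fluorescence with signal-to-noise for each printed compound spot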
# [2] = test system: Human papillomavirus type 1a E7 protein (residues 1-88); assay: HPV1a E7 small-molecule binders, primary screen, biochemical, small-molecule microarray, residues 1-88, 635 nm (AID 1129); conditions: small-molecule microarray binding, fluorescence 635 nm; higher = more signal
# [3] = molecular target: Focal adhesion kinase 1 (Homo sapiens) (UniProt Q05397); assay: small-molecule microarray binders of FAK, primary screen, biochemical, 635/667 nm fluorescence, BSA, DTT (AID 1130); conditions: PTK2 binding, 635 nm fluorescence, higher = more signal;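 note: composite of spot emission at 667 nm and signal to noise over triplicate slides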
# Sequence of Focal adhesion kinase 1 (Homo sapiens) (Q05397 whole entry, looked up): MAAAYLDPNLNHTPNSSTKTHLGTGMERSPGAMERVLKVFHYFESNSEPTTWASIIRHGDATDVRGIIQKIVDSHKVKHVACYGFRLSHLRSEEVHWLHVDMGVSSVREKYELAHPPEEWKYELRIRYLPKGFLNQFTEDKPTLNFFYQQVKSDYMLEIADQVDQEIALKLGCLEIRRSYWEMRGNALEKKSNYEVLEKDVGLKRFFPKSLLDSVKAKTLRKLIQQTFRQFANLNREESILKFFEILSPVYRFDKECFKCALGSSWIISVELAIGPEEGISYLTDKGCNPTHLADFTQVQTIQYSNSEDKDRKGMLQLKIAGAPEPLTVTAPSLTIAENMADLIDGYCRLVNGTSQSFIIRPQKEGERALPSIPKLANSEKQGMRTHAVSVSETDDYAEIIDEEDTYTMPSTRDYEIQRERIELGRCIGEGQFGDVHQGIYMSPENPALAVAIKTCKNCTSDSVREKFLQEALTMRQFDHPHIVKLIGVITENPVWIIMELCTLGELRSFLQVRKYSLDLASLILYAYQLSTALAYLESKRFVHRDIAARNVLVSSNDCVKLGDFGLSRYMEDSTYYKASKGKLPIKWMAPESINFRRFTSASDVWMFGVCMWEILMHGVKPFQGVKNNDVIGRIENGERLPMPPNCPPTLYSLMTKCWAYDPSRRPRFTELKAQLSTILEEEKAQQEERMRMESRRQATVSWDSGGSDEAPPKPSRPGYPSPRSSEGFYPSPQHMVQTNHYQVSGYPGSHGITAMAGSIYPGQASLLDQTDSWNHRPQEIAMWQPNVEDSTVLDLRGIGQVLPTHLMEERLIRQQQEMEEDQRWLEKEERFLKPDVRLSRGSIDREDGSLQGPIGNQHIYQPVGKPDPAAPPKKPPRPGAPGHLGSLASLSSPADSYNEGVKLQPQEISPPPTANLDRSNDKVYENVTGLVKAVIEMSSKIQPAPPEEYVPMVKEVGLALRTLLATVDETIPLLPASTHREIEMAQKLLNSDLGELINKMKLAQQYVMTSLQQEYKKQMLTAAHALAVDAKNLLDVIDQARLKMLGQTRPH
# [4] = test system: Fibrinogen (Alexa647-labelled); assay: fibrinogen binders on compound microarrays, profiling panel, artefact control for SMM control-protein annotation, biochemical, small-molecule microarray, 635/667 nm fluorescence (AID 1131); conditions: fibrinogen-A647 binding fluorescence, higher = more signal;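 note: z-score merges 667 nm fluorescence with per-spot signal-to-noise over triplicate slides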
# [5] = molecular target: Follistatin (Homo sapiens) (UniProt P19883); assay: follistatin binders on small-molecule microarrays, primary screen, biochemical, small-molecule microarray, 635/667 nm fluorescence (AID 1132); conditions: FST binding, 635 nm fluorescence, higher = more signal
# Sequence of Follistatin (Homo sapiens) (P19883 whole entry, looked up): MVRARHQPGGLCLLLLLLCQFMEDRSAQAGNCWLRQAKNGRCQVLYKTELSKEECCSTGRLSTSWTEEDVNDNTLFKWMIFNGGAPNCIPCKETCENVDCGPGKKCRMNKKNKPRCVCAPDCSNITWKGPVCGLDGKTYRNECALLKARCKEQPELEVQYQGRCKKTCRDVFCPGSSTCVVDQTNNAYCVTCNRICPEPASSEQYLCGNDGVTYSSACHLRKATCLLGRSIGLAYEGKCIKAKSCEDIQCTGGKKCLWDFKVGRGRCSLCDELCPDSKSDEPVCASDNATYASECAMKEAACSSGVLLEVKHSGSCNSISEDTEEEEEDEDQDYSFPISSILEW
# [6] = molecular target: Fibroblast growth factor 2 (Homo sapiens) (UniProt P09038); assay: FGF2 binders on small-molecule microarrays, primary screen, biochemical, small-molecule microarray, 635/667 nm fluorescence (AID 1133); conditions: small-molecule microarray binding, FGF2, fluorescence 635/667; higher = more signal
# Sequence of Fibroblast growth factor 2 (Homo sapiens) (P09038 whole entry, looked up): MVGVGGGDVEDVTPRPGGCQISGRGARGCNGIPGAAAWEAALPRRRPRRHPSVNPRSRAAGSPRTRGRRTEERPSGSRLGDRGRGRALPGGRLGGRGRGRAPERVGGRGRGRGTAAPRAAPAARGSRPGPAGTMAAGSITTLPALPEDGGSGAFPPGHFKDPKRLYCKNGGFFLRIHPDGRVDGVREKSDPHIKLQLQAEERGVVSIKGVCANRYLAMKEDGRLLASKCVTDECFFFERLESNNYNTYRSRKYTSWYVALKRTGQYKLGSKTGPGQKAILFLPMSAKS
# [7] = mitochondrial membrane potential change in A549 cells, profiling panel, cell-based, JC-1 fluorescence, basal, 24 h, 100 nL (AID 1138); conditions: higher = more signal;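 note: A549 lung adenocarcinoma cells under basal conditions with no added stimulus; test concentration not given here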
# Lefty1 = Lefty1 binders on small-molecule microarrays, primary screen, biochemical, small-molecule microarray, 635/667 nm fluorescence (AID 1139); conditions: small-molecule microarray binding, fluorescence 635/667; higher = more signal
# [8] = test system: wheat germ agglutinin (Triticum aestivum), Alexa647-labelled; assay: wheat germ agglutinin binders on compound microarrays, profiling panel, artefact control for SMM control-protein annotation, biochemical, small-molecule microarray, 635/667 nm fluorescence (AID 1140); conditions: WGA-A647 binding, 635 nm fluorescence, higher = more signal;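 note: score merges 667 nm feature emission with signal to noise over triplicate slides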
# [9] = molecular target: Luciferin 4-monooxygenase (Photinus pyralis) (UniProt P08659); assay: firefly luciferase enzyme inhibitors, primary screen, biochemical, luminescence, purified enzyme, 2006 set (AID 1141); conditions: SteadyGlo luminescence, 30 min, higher = more signal, called active from +8 up or from −8 down;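 note: cell-free assay with purified firefly luciferase at 100 ng per well in PBS; test concentration not given here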
# Sequence of Luciferin 4-monooxygenase (Photinus pyralis) (P08659 whole entry, looked up): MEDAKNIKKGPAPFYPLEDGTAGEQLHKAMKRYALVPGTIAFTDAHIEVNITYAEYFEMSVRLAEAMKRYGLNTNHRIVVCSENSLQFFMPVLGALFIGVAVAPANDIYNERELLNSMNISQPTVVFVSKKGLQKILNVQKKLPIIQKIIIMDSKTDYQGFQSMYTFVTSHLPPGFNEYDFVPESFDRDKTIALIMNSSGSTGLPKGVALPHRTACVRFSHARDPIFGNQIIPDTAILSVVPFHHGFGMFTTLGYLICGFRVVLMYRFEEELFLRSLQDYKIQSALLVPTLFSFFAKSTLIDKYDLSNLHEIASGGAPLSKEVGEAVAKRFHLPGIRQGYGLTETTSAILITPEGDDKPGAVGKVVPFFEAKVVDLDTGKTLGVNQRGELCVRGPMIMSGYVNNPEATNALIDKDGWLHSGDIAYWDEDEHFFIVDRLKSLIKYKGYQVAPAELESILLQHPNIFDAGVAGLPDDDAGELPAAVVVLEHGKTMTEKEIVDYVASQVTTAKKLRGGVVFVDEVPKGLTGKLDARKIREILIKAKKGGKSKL
# [10] = test system: Wnt5a (protein binding on small-molecule microarray); assay: Wnt5a binders on small-molecule microarray, primary screen, biophysical, 635/667 nm fluorescence (AID 1142); conditions: 635 nm fluorescence, higher = more signal;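 note: fluorescence read at 667 nm with signal to noise per printed feature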
# [11] = cell viability in Huh7 cells, primary screen, cytotoxicity control for HCV replication inhibitor project, CellTiter-Glo luminescence, basal, 48 h (AID 1143); conditions: Huh7 HCV replicon, higher = more signal, called active from +8 up or from −8 down;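 note: Huh7 hepatoma cells carrying a hepatitis C replication reporter with no stimulus; test concentration not given here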
# [12] = P. aeruginosa biofilm formation inhibitors, primary screen, PAO1 strain, BacTiter-Glo luminescence, LB-PBS (AID 1144); conditions: 12 h, higher = more signal
# [13] = CREB reporter modulators without forskolin, primary screen, cell-based, PC12, CRE-LacZ reporter, unstimulated (AID 1145); conditions: no forskolin, luminescence, 4.5 h, higher = more signal, called active from +8 up or from −8 down
# [14] = CREB reporter modulators under forskolin, primary screen, cell-based, PC12, CRE-LacZ reporter, forskolin-stimulated (AID 1146); conditions: luminescence, 4.5 h, higher = more signal, called active from +8 up or from −8 down;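 note: PC12 cells with 6xCRE LacZ reporter stimulated by forskolin 10 µM; beta-galactosidase reporter signal reflecting CREB driven transcription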
# [15] = molecular target: Streptavidin (Streptomyces avidinii) (UniProt P22629); assay: streptavidin binders on small-molecule microarray, primary screen, artefact control for SMM compound annotation, biophysical, 635/667 nm fluorescence (AID 1147); conditions: streptavidin binding, higher = more signal;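 note: signal reflects streptavidin binding to arrayed compounds as a control protein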
# Sequence of Streptavidin (Streptomyces avidinii) (P22629 whole entry, looked up): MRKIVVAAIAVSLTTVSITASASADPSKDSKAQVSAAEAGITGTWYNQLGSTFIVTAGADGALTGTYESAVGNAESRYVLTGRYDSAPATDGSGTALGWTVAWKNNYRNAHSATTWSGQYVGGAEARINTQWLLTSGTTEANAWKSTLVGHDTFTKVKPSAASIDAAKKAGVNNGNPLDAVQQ
# [16] = small-molecule binders of probe aInhba, primary screen, biochemical, small-molecule microarray, 635/667 nm fluorescence (AID 1148); conditions: higher = more signal;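 note: score merges 667nm spot fluorescence with signal-to-noise for antibody binding to printed compounds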
# Torsin-1A (Homo sapiens) [17] = molecular target: Torsin-1A (Homo sapiens) (UniProt O14656); assay: torsin A binders from cell lysate, primary screen, small-molecule microarray, wild-type, 635/667 nm (AID 1149); conditions: COS7 hTOR1A-WT lysate, 635 nm fluorescence, higher = more signal
# Sequence of Torsin-1A (Homo sapiens) (O14656 whole entry, looked up): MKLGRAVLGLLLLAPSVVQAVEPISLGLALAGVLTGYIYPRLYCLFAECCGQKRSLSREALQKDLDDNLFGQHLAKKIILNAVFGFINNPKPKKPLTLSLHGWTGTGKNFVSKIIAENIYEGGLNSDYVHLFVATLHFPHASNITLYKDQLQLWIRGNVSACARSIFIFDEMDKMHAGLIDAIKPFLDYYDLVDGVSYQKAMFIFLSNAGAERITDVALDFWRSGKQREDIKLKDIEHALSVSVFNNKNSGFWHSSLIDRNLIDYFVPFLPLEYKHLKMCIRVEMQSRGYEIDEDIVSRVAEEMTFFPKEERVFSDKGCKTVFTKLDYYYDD
# Torsin-1A (Homo sapiens) [18] = molecular target: Torsin-1A (Homo sapiens) (UniProt O14656); assay: small-molecule binders of mutant TOR1A in lysate, primary screen, cell lysate, small-molecule microarray, COS7 lysate, 635/667 nm fluorescence (AID 1150); conditions: COS7 hTOR1A mutant lysate, 635 nm fluorescence, higher = more signal;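 note: score pools 667 nm emission and signal to noise measuring lysate protein binding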
# [19] = test system: Sonic hedgehog protein (Shh); assay: small-molecule binders of Shh protein, primary screen, biochemical, small-molecule microarray, 635/667 nm fluorescence (AID 1151); conditions: small-molecule microarray binding, 635 nm fluorescence; higher = more signal;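 note: Shh protein binding to compounds spotted on small-molecule microarray slides; score combines spot fluorescence intensity with signal-to-noise across triplicate slides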
Structure (SMILES),composite z-score [1],composite z-score [2],composite z-score [3],composite z-score [4],composite z-score [5],composite z-score [6],z-score [7],composite z-score (Lefty1),composite z-score [8],z-score [9],composite z-score [10],z-score [11],z-score [12],z-score [13],z-score [14],composite z-score [15],composite z-score [16],composite z-score (Torsin-1A (Homo sapiens) [17]),composite z-score (Torsin-1A (Homo sapiens) [18]),composite z-score [19]
CCN(CC)c1ccc(N2CC=CC34O[C@@H]5C=CCOC(=O)[C@@H]5[C@H]3C(=O)N(CCCO)[C@@H]4C2=O)cc1 (stereo not given in full),1.53,-1.05,-0.0534,-0.973,-0.658,-0.576,-0.125,-0.923,-0.245,-0.803 (inactive),-0.121,-2.34 (inactive),-0.527 (inactive),-0.228 (inactive),-0.905 (inactive),-1.39,-0.128,0.0507,2.46,-0.0981
COCCOC(=O)N1C(=O)[C@@]2(c3ccccc31)[C@H](C(=O)N1CCCCCCC1)[C@H]1C(=O)O[C@H](c3ccccc3)[C@H](c3ccccc3)N1[C@@H]2c1ccc(O)cc1,0.578,1.21,1.01,0.842,1.41,1.74,0.0314,1.69,1.25,0.047 (inactive),1.21,-2.11 (inactive),-1.14 (inactive),-1.15 (inactive),-1.03 (inactive),2.17,2.13,2.14,2.57,2.17
CCCCC=C[C@@H](NC(=O)c1ccc(C(F)(F)F)cc1)c1ccccc1,0.3,-0.839,0.185,-2.63,-0.21,-0.908,0.798,-0.671,0.052,1.02 (inactive),-0.467,-0.954 (inactive),1.03 (inactive),0.19 (inactive),1.47 (inactive),-0.683,-0.105,-0.652,-0.951,-0.845
COC(=O)C1(CC(C)C)C=C2C(=C(C(C)C)C(=O)C2C)CN1 (stereo not given),0.928,-1.05,0.208,-0.653,-1.04,-0.688,0.44,-0.746,0.323,1.66 (inactive),-0.187,0.254 (inactive),0.825 (inactive),1.34 (inactive),-0.872 (inactive),-0.469,-0.0791,-0.742,-0.15,-0.702
CCOC(=O)C[C@H]1[C@H](OC(=O)c2cc3ccccc3oc2=O)[C@@H](NC(=O)C2CCCCC2)c2cc(OCCCO)ccc2N1C(=O)Cc1ccc(OC)cc1,0.737,0.122,-0.207,0.231,0.722,0.188,0.0812,0.646,0.507,0.696 (inactive),0.418,-0.588 (inactive),-0.273 (inactive),0.849 (inactive),-0.0784 (inactive),0.214,0.243,0.144,0.384,1.15
C=CC[C@@]12N=C(c3ccc(OCCCO)cc3)O[C@@H]1c1ccccc1N(Cc1ccccc1)C2=O,2.52,1.17,0.986,0.8,1.55,1.44,-0.379,1.55,1.04,-2.6 (inactive),0.711,-4.31 (inactive),0.519 (inactive),1.1 (inactive),-1.66 (inactive),0.25,0.605,1.19,0.909,2.06
